According to PubChem BioAssay AID2551 (National Center for Advancing Translational Sciences (NCATS), 2010):
About 17,000 (5.5%) of roughly 310,000 compounds were called active. Entries that show only a call come without a potency. Roughly 11% stayed inconclusive and do not appear here. The sample holds actives, similar compounds and a random draw of the others, so the mix is not that of the screen. Calls follow the shape of the dose curve; as a rule, active = well fitted inhibition curve with a large enough effect; inconclusive = small, poorly fitted or top-dose-only effect, or effect the other way; inactive = no such curve, though single readings can be large or run the other way.

target: Nuclear receptor ROR-gamma (Mus musculus) (UniProt P51450); experiment: qHTS for inhibitors of ROR gamma transcriptional activity; settings: Drosophila S2 Gal4-RORgamma UAS-luciferase reporter, 20 h; series mostly up to 53.6 µM; also: nearly all actives have a fitted effect of over 60% in size
From the text: NIH Molecular Libraries Probe Production Network [MLPCN] NIH Chemical Genomics Center [NCGC] MLPCN Grant: R03 DA026211-01 Assay Provider: Dan Littman, New York University Assay Overview: The retinoic acid-related orphan receptor (ROR) gamma is a transcription factor that has a central role in the differentiation of Th17 cells, a subset of T helper cells that secrete the inflammatory cytokines IL-17, IL-17F, and IL-22. Th17 cells have been implicated in graft versus host disease, autoimmune disease and asthma. ROR gamma is induced in naive T helper cells in the presence of TGF-beta combined with IL-6, IL-21, or IL-23, and thereafter directs the expression of the Th17 lineage cytokines. To study the mechanism of action of ROR gamma, an insect cell-based assay was screened. This Drosophila Schneider cell line was stably transfected with two vectors: a gene expressing a fusion of the Gal4 DNA binding domain and ROR gamma transactivation domain under the control of the metallothionine promoter and a Photinus luciferase reporter regulated by the Gal4 binding site enhancer, UAS. […] Small molecule inhibitors of ROR gamma activity are detected by a decrease in luciferase reporter activity.
Assay Protocol Summary: For screening, 600 cells in 4 uL/well were dispensed into white solid 1536-well plates (Grenier) using a solenoid-based dispenser. Following transfer of 23 nL compound or DMSO vehicle by a pin tool, the plates were incubated 1 hr at ambient temperature, and 1 uL/well copper sulfate (700 uM final concentration) was added. The plates were centrifuged 15 s at 1000 RPM and incubated 20 hr at ambient temperature. After addition of 1.5 uL Photinus luciferase detection reagent, the plates were incubated 10 min at ambient temperature and then read by an ViewLux (Perkin Elmer) to detect luminescence. Keywords: NIH Roadmap, MLPCN, MLI, MLSMR, qHTS, NCGC, qHTS, nuclear hormone receptor, retinoic acid-related orphan receptor, ROR gamma
Potency is read from the fitted curve at half-maximal effect.

Chain of Nuclear receptor ROR-gamma (Mus musculus) (P51450 whole entry, looked up, the tested form may be a part): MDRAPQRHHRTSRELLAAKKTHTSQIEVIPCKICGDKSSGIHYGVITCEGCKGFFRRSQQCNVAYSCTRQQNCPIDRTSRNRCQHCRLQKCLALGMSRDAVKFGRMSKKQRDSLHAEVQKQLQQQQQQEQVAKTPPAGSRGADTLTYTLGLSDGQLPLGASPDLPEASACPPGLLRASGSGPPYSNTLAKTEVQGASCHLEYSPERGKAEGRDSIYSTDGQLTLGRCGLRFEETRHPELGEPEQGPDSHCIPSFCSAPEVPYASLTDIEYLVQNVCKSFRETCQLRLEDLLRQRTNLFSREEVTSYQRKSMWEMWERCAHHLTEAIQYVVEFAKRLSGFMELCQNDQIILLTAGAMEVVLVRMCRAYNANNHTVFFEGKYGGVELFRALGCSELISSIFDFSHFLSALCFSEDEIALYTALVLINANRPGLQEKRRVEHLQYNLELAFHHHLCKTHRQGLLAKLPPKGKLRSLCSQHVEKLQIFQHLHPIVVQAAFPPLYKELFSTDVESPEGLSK

SMILES | Potency
CCOC(=O)COn1c(=O)c(-c2ccc(OCC)cc2)[n+]([O-])c2ccccc21 | inactive
COc1ccc(C2/C(=C(/O)c3ccc4c(c3)CC(C)O4)C(=O)C(=O)N2Cc2ccncc2)cc1 (configuration not stated) | inactive
COc1ccc(S(=O)(=O)N2CCC(C(=O)NCCC(=O)NCc3cccc(OC)c3)CC2)cc1 | inactive
N#Cc1c(-c2ccccc2)cc(-c2ccccc2)nc1SCC(=O)O | inactive
COC(=O)[C@@H]1CC(O)CN1C(=O)C12CC3CC(CC(C3)C1)C2 (some centres not stated) | inactive
O=[N+]([O-])c1ccccc1/C=N/n1c(COc2ccccc2)n[nH]c1=S | inactive
Cc1ccc(-c2cc(C(=O)N/N=C/C=C/c3ccccc3)n[nH]2)o1 | 7.08 µM (active)
COc1ccccc1-c1nc(N2CCN(C)CC2)c2ccccc2n1 | inactive
CCOc1cc(-c2noc(CCCC(=O)NC3CCCCC3)n2)ccc1OC | inactive
COc1ccc(C(=O)NC(C)CCc2ccccc2)c(OC)c1 (configuration not stated) | inactive
COc1ccccc1N1CCN(S(=O)(=O)c2ccc(Cl)cc2)CC1 | inactive
O=C(NCCCn1ccnc1)Nc1ccc(Cl)cc1Cl | inactive
O=[N+]([O-])c1ccc(N2CCN(c3ccc(F)cc3)CC2)cn1 | inactive
Cc1cc(C(=O)COC(=O)C2CC2)c(C)n1-c1ccc(F)cc1 | inactive
CCN(CC(=O)NCCCN1CCOCC1)S(=O)(=O)c1cc(Cl)ccc1Cl | inactive
CN(c1ccc(OCC(=O)O)cc1)S(=O)(=O)c1ccc2ccccc2c1 | inactive
Cc1noc(C)c1COC(=O)COc1ccc(-c2ccccc2)cc1 | inactive
O=C(c1ccc(Br)o1)N1CCN(CCOc2ccccc2)CC1 | inactive
Cc1ccc(Cl)cc1NC(=S)N(CCN(C)C)Cc1cccs1 | 11.2 µM (active)
CNC(=O)c1ccsc1NC(=O)c1ccc(S(=O)(=O)N2CCOCC2)cc1 | inactive
CCN1C(=NCCc2cccnc2)N[C@@H](c2ccccc2)C(C(=O)OC)=C1C | inactive
CCOC(=O)N1CCN(CC(=O)c2c(C)[nH]c3ccccc23)CC1 | inactive

SMILES | Potency
C[C@H](NC(=O)C1CCN(S(=O)(=O)c2ccccc2)CC1)C(=O)NCc1ccccc1 | inactive
COc1ccccc1C(=O)N(Cc1ccc(C)o1)C1CCS(=O)(=O)C1 (configuration not stated) | inactive
COc1ccc(C)cc1NC(=O)CN(C)S(=O)(=O)c1ccc2c(c1)n(C)c(=O)c(=O)n2C | inactive
CC(C)[C@H](NC(=O)OCc1ccccc1)C(=O)OCc1ccccc1 | inactive
CSc1cccc(NC(=O)CSc2ccccc2)c1 | inactive
Cc1ccc(C(=O)N2CCC(n3nccc3NC(=O)Nc3cccc(F)c3)CC2)cn1 | inactive
CNC(=S)NNC(=O)c1cccn(Cc2ccccc2)c1=O | inactive
CCOc1ccc2nc(Nc3nc4ccc(NC(C)=O)cc4s3)sc2c1 | 3.16 µM (active)
O=C(O)c1ccc(/C=N/NC(=S)NCc2ccccc2)cc1 | inactive
CC(=O)c1c(O)cc2n(c1=O)-c1ccc(Cl)cc1C2(C)C | 10 µM (active)
O=C(NCc1ccc(F)cc1)C1CCN(C(=O)Nc2ccc(F)cc2)CC1 | inactive
CCOc1ccc(N(CC(=O)NCCOc2ccccc2OC)S(=O)(=O)c2ccccc2)cc1 | inactive
COc1ccc(C2NC(=O)N(C)C(C)=C2[N+](=O)[O-])cc1 (configuration not stated) | inactive
NS(=O)(=O)c1ccc(CCNC(=S)Nc2ccc(S(N)(=O)=O)cc2)cc1 | inactive
O=C(CN1CCCCCC1)Nc1ccc(S(=O)(=O)N2CCCCC2)cc1 | inactive
CC(C)c1ccc(NC(=O)NC2CCCCC2)cc1 | inactive
Cc1cc(C(=O)N/N=C/c2ccc(O)c([N+](=O)[O-])c2)c(C)n1-c1ccc(F)cc1 | inactive
CCOC(=O)C1=C(CCc2ccccc2)NC(=O)NC1c1ccc2ccccc2c1 (configuration not stated) | inactive
COc1ccc(NC(=O)C/C(C)=N/NC(=O)c2cnccn2)cc1Cl | inactive
COc1cc(/C=N/n2c(C)n[nH]c2=S)ccc1OCc1ccccc1 | 6.31 µM (active)
CCN(CC(=O)Nc1ccc(Cl)c(S(=O)(=O)N(C)C)c1)Cc1nc2ccccc2c(=O)[nH]1 | 12.6 µM (active)
COc1ccc(-c2nnc3ccc(SCc4ccccc4)nn23)cc1 | inactive

SMILES | Potency
C[n+]1ccc(C(=O)NCc2ccccc2)cc1 | inactive
CCCCn1c(=S)[nH]c2ncccc2c1=O | 2 µM (active)
COc1ccc(-c2noc(CCCC(=O)NC3CCCC3)n2)cc1OC | inactive
Cc1cccc(N2C(=O)c3ccc(C(=O)Nc4cccc(C(=O)O)c4)cc3C2=O)c1 | inactive
C=CCCN(Cc1ccccc1)S(=O)(=O)c1ccccc1Br | inactive
O=C(c1ccccc1F)N1CCN(S(=O)(=O)c2ccc(Br)cc2)CC1 | inactive
CCOC(=O)CSc1nnc(CNC(=O)c2cccs2)n1-c1ccccc1 | inactive
O=C(Nc1ccccc1)C1CCN(C(=O)c2ccc(Br)cc2)CC1 | inactive
COc1ccc(-n2c(SCC(=O)OC(C)C)nnc2-c2ccccn2)cc1 | inactive
CN1CCN(S(=O)(=O)c2ccc(NC(=S)NC(=O)C3CC3)cc2)CC1 | inactive
CN(c1ccccc1)S(=O)(=O)c1cc(C(=O)OCC(=O)N2CCN(C(=O)c3ccco3)CC2)ccc1Cl | inactive
CCN1CN(Cc2ccccc2)CNC1=S | 12.6 µM (active)
CC(C)C[C@H](NC(=O)N1CC(=O)Nc2ccccc21)C(=O)N[C@H](Cc1ccccc1)C(=O)O | inactive
COc1cccc(C(=O)Nc2nnc(S(=O)(=O)N3CCCCC3)s2)c1 | inactive
Brc1ccc2nc(N3CCCC3)sc2c1 | inactive
COC(c1ccccc1)(c1ccccc1)C(Oc1nc(C)cc(C)n1)C(=O)O (configuration not stated) | inactive
C=CCn1c(COc2ccccc2C)nnc1SCC(=O)O | inactive
CCc1nnc(NC(=O)CSCc2cc(=O)n3cc(C)sc3n2)s1 | inactive
COc1ccc(-c2csc3ncnc(N4CCN(S(=O)(=O)c5ccccc5C#N)CC4)c23)cc1 | inactive
C/C(=C\C(=O)c1ccc(Br)cc1)N1CCCCC1 | inactive
O=C(NC1CCN(Cc2ccccc2)CC1)c1c(F)cccc1F | inactive
CC(C)n1c(-c2ccncc2)n[nH]c1=S | 12.6 µM (active)

SMILES | Potency
CCOc1c(CNCc2ccc(C(=O)O)cc2)cccc1OC | inactive
CCOC(=O)c1ccc2[nH]c3c(c2c1)CCCC3NC=O (configuration not stated) | inactive
CCOC(=O)[C@H]1[C@H]2COc3cc(OC)ccc3[C@@H]2N2C(=O)N(c3ccc(Br)cc3)C(=O)[C@@]12C | inactive
COc1ccc(-n2cnnc2SCC(=O)Nc2cccc(S(N)(=O)=O)c2)cc1 | inactive
COc1ccc(/C=N/NC(=O)c2ccc3c(c2)OCCO3)c(OC)c1 | inactive
CCOC(=O)COc1cc(O)c2c(=O)cc(-c3ccccc3)oc2c1 | inactive
Cc1ccc(NC(=O)C(=O)NCc2ccco2)c(C)c1 | inactive
COc1ccccc1NC(=O)C1=C(C)NC(=O)NC1c1ccc(C)s1 (configuration not stated) | inactive
COc1ccc(-c2cc(=O)oc3cc(OC(C)C(=O)NCC4CCC(C(=O)O)CC4)ccc23)cc1 (configuration not stated) | inactive
C/C(CC(C)C)=N\Oc1nc(C)cc(C)n1 | 6.31 µM (active)
CCOC(=O)[C@@H]1[C@H]2COc3cc(OC)ccc3[C@H]2N2C(=O)N(c3ccc(F)cc3)C(=O)[C@]12C | inactive
Cn1c(CCc2ccccc2)nnc1SCC(N)=O | inactive
COc1ccc(CNC(=O)C(NS(=O)(=O)c2cccc3nsnc23)C(C)C)cc1 (configuration not stated) | inactive
CC(C)OC(=O)c1ccc(COc2ccc3ccc(=O)oc3c2)o1 | inactive
CCOc1ccc(NC(=S)N2CCCCCC2)cc1 | 7.08 µM (active)
CC(=O)N1CCN(c2cccc(C)c2C)CC1 | inactive
CC(Sc1nnc(COc2ccccc2)n1-c1ccccc1)C(=O)O (configuration not stated) | inactive
Clc1ccc2nc(CSc3ccccc3)cn2c1 | 14.1 µM (active)
Cc1ccc(Sc2cc(C(=O)c3ccccc3C(=O)O)ccc2[N+](=O)[O-])cc1 | inactive
COc1cc(SC)ccc1C(=O)Nc1nc(C)cs1 | 1.26 µM (active)
Cc1cccc2sc(N(CCCN(C)C)C(=O)CCS(=O)(=O)c3ccccc3)nc12 | 10 µM (active)
Cc1ccnc(N2CCCC(C(=O)NC3CC3)C2)n1 (configuration not stated) | inactive

SMILES | Potency
Cc1cccc(NC(=S)NCCN(C2CCCCC2)C2CCCC2)c1 | 8.91 µM (active)
O=C1COc2ccc(S(=O)(=O)Nc3ccc(OC(F)(F)F)cc3)cc2N1 | inactive
CN1CCN(C(=O)c2cnn(-c3ccccc3)c2NC(=O)c2ccc([N+](=O)[O-])cc2)CC1 | inactive
Cc1cccc(OCC(=O)Nc2ccc(C(=O)O)cc2NC(=O)COc2cccc(C)c2)c1 | inactive
O=C(NC(=S)Nc1cc(C(F)(F)F)ccc1N1CCOCC1)c1ccc(-c2cccc(Cl)c2)o1 | 10 µM (active)
COc1ccc(/C=C/C(=O)Nc2cccnc2)cc1OC | inactive
CCOC(=O)c1[nH]cnc1C(=O)Nc1ccccc1C | 12.6 µM (active)
CC(/C=C/c1ccccc1)=N\NC(=O)C1CC1(C)c1ccccc1 (configuration not stated) | inactive
Cc1cnc(CN(C)C(=O)CC2C(=O)NCCN2Cc2cccc(F)c2F)[nH]1 (configuration not stated) | inactive
COc1ccccc1C1CCN(C(=S)Nc2ccc(Br)cc2)CC1 | 5.01 µM (active)
CCOc1ccc(N/C(N)=N/c2nc(C)c(C)c(=O)[nH]2)cc1 | inactive
COc1ccc(C(=O)NC2CCN(C(=S)Nc3ccccc3)CC2)cc1 | inactive
NC(=O)c1ccc(Nc2ccc3c(c2)CCC3)c([N+](=O)[O-])c1 | inactive
O=C(c1ccccc1)N1CCC(CC2CC(c3ccc(Cl)cc3)=NO2)(C(=O)NCC2CCCCC2)CC1 (configuration not stated) | inactive
Cc1ccccc1C(=O)NC(=S)NC1CC1 | 14.1 µM (active)
Cc1ccc(NC(=O)C2CCN(S(=O)(=O)c3ccc4c(c3)NC(=O)CO4)CC2)cc1C | inactive
CCN(CC)c1ccc(/C=N/Nc2nc(C)cc(=O)[nH]2)cc1 | inactive
c1ccc2cc3c(NCCN4CCOCC4)ccnc3cc2c1 | 11.2 µM (active)
COc1ccc2[nH]cc(/C=C(/C#N)S(=O)(=O)c3ccccc3)c2c1 | 7.08 µM (active)
